Rows were chosen to be rich in hits. Some 3.9% of all compounds tested hit in one or more screens of this group.
BH1578 lux ind: inducers of Vibrio cholerae quorum light production without autoinducers; V. cholerae BH1578 lux reporter, luminescence, 6 h; activation, % at 18.7 µM; actives 0.16% (n = 350,000); AID 588436; in the data active means activation mostly above about 9.7%, no sharp cut-off; inconclusive means no clear call, values can overlap the other calls; inactive means mostly below about 3.7%
MazF activator: activators of E. coli MazEF toxin-antitoxin RNase | P0AE70 | FAM/BHQ RNA-DNA oligo cleavage fluorescence, 5 h | activation, % at 20 µM | actives 0.32% (n = 350,000) | AID 504720; in the data active means activation above about 50%
Target sequence (P0AE70 whole entry, looked up): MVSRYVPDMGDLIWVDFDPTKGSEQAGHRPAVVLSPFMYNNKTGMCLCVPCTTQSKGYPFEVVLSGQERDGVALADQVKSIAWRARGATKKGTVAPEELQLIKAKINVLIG
BoNT-F LC inh: BoNT F light chain protease inhibition; Multiplex microsphere protease cleavage assay, flow cytometry; inhibition, % at 10 µM; actives 0.22% (n = 360,000); in the data active means inhibition above about 35%, passing the limit was not always enough; inconclusive means no clear call, values can overlap the other calls; further: plate controls were buffer without enzyme for full effect and enzyme alone for no effect
BoNT-A LC inh2: blocks Botulinum neurotoxin A light chain protease. multiplex microsphere protease substrate cleavage, flow cytometry. inhibition, % at 10 µM. actives 0.17% (n = 360,000). AID 588499; further: plate controls were buffer without enzyme for full effect and enzyme alone for no effect
Bead autofluor: flagged as autofluorescent in microsphere protease counterscreen; compound autofluorescence counterscreen, microsphere flow cytometry; hits give high values; fluorescence intensity (concentration not given with the values); actives 3.1% (n = 360,000); in the data active means fluorescence intensity above about 16000; inconclusive means no clear call, values can overlap the other calls
Anthrax LF prot: anthrax lethal factor protease inhibition. actives 0.12% (n = 360,000). P15917. multiplex microsphere protease cleavage assay, LF. inhibition, % at 10 µM; further: plate controls were buffer without enzyme for full effect and enzyme alone for no effect
Active calls of the source: *; i = inactive; ? = inconclusive; / = not tested or not shown. Unless noted, no stated cut-off is given here; in the data, active means inhibition above about 30%; inconclusive means no clear call, values can overlap the other calls; inactive means below that.

SMILES	BH1578 lux ind	MazF activator	BoNT-F LC inh	BoNT-A LC inh2	Bead autofluor	Anthrax LF prot
Cc1ccc(-n2nc3c(c2NC(=O)CC(C)C)CS(=O)C3)cc1 (centres undefined)	0	0	-10	0	5821	0
CCOc1cc2[nH]c(=S)n(Cc3ccc(C)o3)c(=O)c2cc1OCC	0	9	-5	?	17111*	-5
Cc1c(Cl)cccc1NC(=O)Cn1c(CCC(=O)O)ccc1-c1ccccc1	i	6	48*	-2	4011	-12
CC(=O)c1ccc(OC(=O)C(CCS(C)(=O)=O)N2C(=O)c3ccccc3C2=O)cc1 (centres undefined)	i	-2	-1	-2	21318*	0
Cc1ccc(C(=O)C(OC(=O)CNC(=O)c2ccc(Cl)cc2)c2ccccc2)cc1 (centres undefined)	i	4	5	?	21549*	0
Cc1cccc(C(=O)OCC(=O)NC(=O)NCc2ccccc2)c1	0	10	5	0	2932	-6
Cc1ccccc1N1CCN(CCN2C(=O)CC(=C3c4ccccc4-c4ccccc43)C2=O)CC1	1	-12	-5	0	16193*	-2
COc1ccc(-n2c(/C=C/c3ccc(O)c(OC)c3)nc3ccccc3c2=O)cc1	i	-31	36*	2	2862	-1
Cn1c(CN2CCCCC2)nc2cc(NC(=O)c3ccc(Cl)cc3)ccc21	-2	0	5	5	20694*	2
CCN(CC)C(=O)CN(C#N)c1nc(OC)nc(N(C)C)n1	i	5	-5	1	9104	0
CCN1CCN(C(=O)Nc2cccc3ccccc23)CC1	0	-1	-3	0	8575	2
CC1(C)CC(=O)c2sc(NS(=O)(=O)Cc3ccccc3)nc2C1	-2	8	2	?	22981*	2
Cc1cc2nc(-c3nnnn3C3CCCCC3)c(=O)[nH]c2cc1C	/	/	12	7	5383	-5
COc1ccc(C(=O)Cn2c(Cl)nc3c2c(=O)n(C)c(=O)n3C)cc1	i	5	/	/	/	/
CCc1c(C)sc(NC(=O)c2cc(C)on2)c1C#N	i	-9	11	2	6711	-4
CNC(=O)C12CCC(C)(c3nc4cc(C)c(C)cc4nc31)C2(C)C (centres undefined)	0	11	0	2	23268*	2
CCOc1cc(C(=O)OC(C)C(=O)Nc2ccc(NC(C)=O)cc2)ccc1OCC(=O)N1CCCCC1 (centres undefined)	0	1	-3	-2	6274	-3
COC(=O)c1ccccc1NC(=O)CSc1nnc(C(C)NC(=O)c2ccc(Cl)cc2Cl)n1C (centres undefined)	12	-1	0	-2	22829*	-5
COc1ccc(NC(=O)c2ccc(OC)c(S(=O)(=O)N3CCCCC3C)c2)cn1 (centres undefined)	i	-15	/	/	/	/
Oc1sc(C=Nc2ccccc2)c2ccccc12	i	140*	-4	0	3857	-2
Cc1ccc(Oc2nnc(-c3ccccc3)c3ccccc23)cc1	0	4	6	6	21278*	-4
CC(C)Cn1cnc2c(=O)oc3ccccc3c21	2	-18	0	0	3316	0
CCn1c(SCC(=O)NCC(=O)Nc2ccc(F)cc2)nnc1-c1cccs1	25*	5	-2	0	7227	-2
N#C/C(=C\c1ccccc1)C(=O)Nc1ccccn1	i	22	40*	-2	3958	-17
Cn1c(SCC(=O)N2CCCCC2)nnc1-c1ccc(S(=O)(=O)N2CCOCC2)cc1	1	7	-5	-3	17538*	-4
SMILES	BH1578 lux ind	MazF activator	BoNT-F LC inh	BoNT-A LC inh2	Bead autofluor	Anthrax LF prot
Cc1nnc(SCC(=O)N2CCOCC2)s1	i	-2	1	?	19625*	-1
Cc1cc2nc(C)n(CCCN)c2cc1C	0	1	7	2	22118*	3
Cc1ccc(/C(N)=N/OC(=O)Cc2cccs2)cc1	-6	-8	-2	-1	23460*	-2
Cc1cccc(/C=C(\C#N)C(=O)Nc2ccccn2)c1	i	-16	5	1	5296	1
CCOc1ccccc1NC(=O)c1cc2ccccc2oc1=O	-2	-22	40*	4	3036	10
COc1ccc(N2CC(C(=O)NCCc3ccc(OC)c(OC)c3)CC2=O)cc1 (centres undefined)	i	4	-5	0	22233*	-4
O=C(COc1ccc(S(=O)(=O)N2CCCC2)cc1Cl)NC1CC1	i	8	0	-2	24369*	-3
COc1cc(C)c(NC(=S)NCCCN2CCOCC2)cc1OC	0	10	-1	0	4358	2
COc1ccc(CNCCc2ccc(Cl)cc2)cc1OCc1ccccc1	i	-4	-6	0	4696	-8
CC(C)(C)OC(=O)C[C@@H]1C/C=C\C[C@H](CC(=O)NCCO)C(=O)NC[C@H](c2ccccc2)OC1=O	i	5	3	0	4023	-1
COc1ccc(CN2C(=O)C(CC(=O)NC3CC3)CC(C(=O)N(C)C)=C2C)cc1 (centres undefined)	i	-14	0	0	3514	-6
CCCCN1CC(=O)N2[C@@H]3c4cc(Br)ccc4OC[C@@H]3[C@H](C(=O)OCC)[C@]2(C)C1=O	-1	62*	6	0	2947	0
COc1ccc(C(=O)C(C)OC(=O)C2CC3CCCC(C2)C3=O)cc1 (centres undefined)	-1	-2	0	0	2783	3
COC(=O)COc1ccc(S(=O)(=O)NCCC2=CCCCC2)cc1C	0	-7	-9	-7	22566*	-1
Cc1cc(C)c2c(CN3CCN(C)CC3)cc(=O)oc2c1	i	4	-5	-2	16812*	-1
COc1ccc(NC(=O)CSC2CCCCC2)cc1	1	-2	-3	-3	21701*	2
O=C(C1CCN(c2ccc(N3CCOCC3)nn2)CC1)N1CCN(c2ccc(F)cc2)CC1	3	-3	1	2	22313*	-1
COC(=O)c1ccc(C(=O)OC)c(NC2=NS(=O)(=O)c3ccccc32)c1	-1	0	-2	-2	23866*	-7
CC1(C)CC(=O)C(C(C2=C(O)CC(C)(C)CC2=O)c2cccc(O)c2)C(=O)C1 (centres undefined)	1	3	-4	?	20599*	-2
CN(Cc1ccccc1)C(=O)CSc1nc2ccccc2c(=O)n1Cc1ccco1	i	0	-12	-1	9142	-7
Cn1c(CNC(=O)c2cccs2)nnc1SCC(=O)Nc1ccccc1	-1	-2	-5	-1	2660	-2
O=C(COc1ccc(Br)cc1)N(Cc1nnc(-c2ccccc2Cl)o1)C1CC1	-1	2	-1	0	4094	-2

Screening data from PubChem BioAssay.
